Results on 52 molecules are retold here after PubChem BioAssay AID504339 (National Center for Advancing Translational Sciences (NCATS), 2011).

Hit rate of the full screen: of about 390,000 compounds, about 17,000 (4.4%) were called active. Roughly 8% stayed inconclusive and do not appear here. Calls come from the whole dose curve; as a rule, active = well fitted inhibition curve with a large enough effect; inconclusive = small, poorly fitted or top-dose-only effect; inactive = no such curve, though single readings can be large or run the other way. Shown is part of a subset that was picked to be rich in actives.
% is set by controls: 0 for no effect and ±100 for the full control effect; potency is the fitted concentration of half-maximal effect.

Sequence of Lysine-specific demethylase 4A (Homo sapiens) (O75164 whole entry, looked up, the tested form may be a part): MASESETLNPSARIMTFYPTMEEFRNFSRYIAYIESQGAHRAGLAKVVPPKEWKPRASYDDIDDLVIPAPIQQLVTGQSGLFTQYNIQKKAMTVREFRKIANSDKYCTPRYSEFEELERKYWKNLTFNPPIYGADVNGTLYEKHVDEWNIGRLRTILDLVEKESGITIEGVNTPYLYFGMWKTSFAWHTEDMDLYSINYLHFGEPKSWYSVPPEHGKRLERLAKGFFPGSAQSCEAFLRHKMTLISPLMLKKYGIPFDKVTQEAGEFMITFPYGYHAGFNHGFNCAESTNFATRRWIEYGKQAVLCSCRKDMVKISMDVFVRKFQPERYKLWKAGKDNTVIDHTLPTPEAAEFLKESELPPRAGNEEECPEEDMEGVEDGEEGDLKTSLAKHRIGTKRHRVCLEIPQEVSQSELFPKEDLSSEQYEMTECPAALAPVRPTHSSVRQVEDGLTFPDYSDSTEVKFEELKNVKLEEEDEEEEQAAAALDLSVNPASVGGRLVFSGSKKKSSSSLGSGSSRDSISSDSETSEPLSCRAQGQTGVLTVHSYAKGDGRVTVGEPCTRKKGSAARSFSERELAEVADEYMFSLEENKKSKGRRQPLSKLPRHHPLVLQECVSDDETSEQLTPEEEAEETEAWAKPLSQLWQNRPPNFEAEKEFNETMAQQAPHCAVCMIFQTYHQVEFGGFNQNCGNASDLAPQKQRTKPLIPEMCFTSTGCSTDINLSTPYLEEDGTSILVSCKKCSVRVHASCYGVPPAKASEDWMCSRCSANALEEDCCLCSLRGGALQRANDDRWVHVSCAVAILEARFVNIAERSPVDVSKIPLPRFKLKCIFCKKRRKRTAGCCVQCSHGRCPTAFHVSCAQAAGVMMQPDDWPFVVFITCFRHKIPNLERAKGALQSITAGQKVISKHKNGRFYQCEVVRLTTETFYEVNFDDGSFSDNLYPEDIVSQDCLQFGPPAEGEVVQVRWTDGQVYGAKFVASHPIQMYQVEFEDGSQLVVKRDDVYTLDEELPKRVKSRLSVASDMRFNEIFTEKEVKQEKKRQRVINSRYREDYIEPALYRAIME

The assay deals with Lysine-specific demethylase 4A (Homo sapiens) (UniProt O75164). As to the kind of experiment: qHTS Assay for Inhibitors of JMJD2A-Tudor Domain. Note: nearly all actives have a fitted effect of over 50% in size. The following applies: AlphaScreen JMJD2A-Tudor / H3K4me3 peptide binding; series mostly up to 114 µM; activity change, negative = inhibition: at the top concentration. The text has this:
JMJD2A is a jumonji-domain-containing lysine demethylase that uses Fe(II) together with 2-OG to effect oxidative demethylation of histones. Methylation is one of many […] modification that affect epigenetic transcription. […] It is proposed that the functions of JmjD2A binding to the histones, is to maintain marks after they are installed and to spread the modifications by […], establishing a self-propagating cycle for rapid methylation over a large area of chromatin. […] Thus, small molecule targeting of the JMJD2A-tudor domain interaction with its target methylhistone mark is expected to enable sophisticated experiments probing the fine regulatory pathways leading to selective demethylation of a given methyllysine locus based on the methylation state of adjacent histone marks. A quantitative high throughput AlphaScreen has been developed to identify small molecule inhibitors based on a protocol published by NCGC and SGC [4].
Although AlphaScreen has significant advantages with its utility in a variety of epigenetic target assays, the primary screening data provided in this deposition should be used with caution due to the prevalence of screening artifacts. The top compound concentration tested was high (>100uM) in this assay, which increases number of actives and potential artifacts. An AlphaScreen counterscreen is highly recommended to be run against any putative actives to eliminate non-specific artifacts. Alternatively, one can use other AlphaScreen assays in PubChem to filter out promiscuous hits.
[1] Lee, J. et al. Distinct binding modes specify the recognition of methylated histone H3K4 and H4K20 by JMJD2A-tudor. Nat Struct Mol Biol. 15(1); 109-11. 2008. PMID: 18084306
[2] Yasgar, et al. Compound Management for Quantitative High-Throughput Screening. JALA. 2008 Apr;13(2):79-89. PMID: 18496600
[3] Inglese, et al. Quantitative high-throughput screening: a titration-based approach that efficiently identifies biological activities in large chemical libraries. Proc Natl Acad Sci. 1;103(31):11473-8. 2006. PMID: 16864780
[4] Quinn et al. A homogeneous method for investigation of methyl-dependent protein-protein interactions in epigenetics. Nucleic Acids Res., 38(2):e11. 2010. PMID: […]
[5] Baell,Holloway. New substructure filters for removal of pan assay interference compounds (PAINS) from screening libraries and for their exclusion in bioassays. J Med Chem. 53(7):2719-40. 2010. PMID: 20131845
NIH Molecular Libraries Probe Production Network [MLPCN]
NIH Chemical Genomics Center [NCGC]
Structural Genomics Consortium (SGC)
To each well of a 1,536w plate, 2ul of JMJD2A-Tudor (final 100nM) and 1ul biotinylated histone peptide methylated at Lys4 [b-H3(1-18)K4me3] (final 50nM) were added in 1x PBS buffer, pH 7.4, containing 0.01% Tween-20, using a nanoliter dispenser. Formation of a protein-peptide complex proceeded at room temperature for 30 min. A Kalypsys pin-tool transferred 23nl of library compound solution in DMSO to each well. Following a 30 min incubation of the protein-peptide complex with compounds at room temperature, a mixture of 40 µg/mL each streptavidin-coated donor and nickel chelate acceptor AlphaScreen beads (final 10 µg/mL) was added in a 1ul dispense for a final volume of 4ul, followed by a brief centrifugation (1000 rpm, 1 min). Plates were incubated protected from the light for 20 min at room temperature. Microplates were then read on an EnVision multilabel plate reader using the 1,536 plate HTS AlphaScreen aperture (excitation time 80 ms, measurement time 240 ms).
For `CCC/C(=N\O)c1c[nH]c2ccccc12`, the “activity change, negative = inhibition” value was 3.73% (inactive). Turning to `COc1ccccc1CN1CCN(C(=O)Cc2ccccc2)CC1`, the Potency was 2.51 µM (active). Take `O=C(Cc1ccccc1)N1CCN(C2CCCCCC2)CC1`: the Potency is 79.4 µM (active). Regarding `COc1ccc(CNCCc2ccc3c(c2)OCO3)c(OC)c1OC`, the Potency is 89.1 µM (active). For `c1ccc(CC2CCCCN2)cc1` (configuration not stated), the “activity change, negative = inhibition” value was -17.5% (inactive). Still for that read-out and setting: the result for `CNP1(NC)=Nc2nn(-c3ccccc3)c(N)c2C(c2ccccc2)=N1` reads -14.5% (inactive). Regarding `COc1cccc(OC)c1C(=O)NC(=S)N1C[C@H]2C[C@H](C1)c1cccc(=O)n1C2`, the “activity change, negative = inhibition” value was -17.7% (inactive). As to `COC(=O)C1=C(c2ccccc2)C[C@@H]2CC[C@H]1N2C(=O)N1CCCCC1`, the “activity change, negative = inhibition” value was -13.1% (inactive).

For the molecule `c1cc2c(cc1CCNC1CCCCCC1)OCO2`, the Potency is 3.16 µM (active). As to `CC12CCC(O)CC1CCC1C2CCC2(C)C(C(=O)CC(O)C(F)(F)F)CCC12` (configuration not stated), the “activity change, negative = inhibition” value is -4.17% (inactive). As for `c1cncc(CNCCc2c[nH]c3ccccc23)c1`, the “activity change, negative = inhibition” value was -11.6% (inactive). Same read-out and setting: in the case of `C[C@]12CCC3C(CC[C@H]4[C@H](O)[C@H](O)CC[C@]34C)C1CC[C@@H]2O` (some centres not stated) it was 0% (inactive). For the molecule `CCOP(=O)(OCC)C(NC(=O)c1ccc(C)cc1)C(Cl)(Cl)Cl` (configuration not stated), the “activity change, negative = inhibition” value was 0.685% (inactive). Still for that read-out and setting: the result for `OC(CNC1CCCCC1)c1ccccc1` (configuration not stated) reads -6.35% (inactive). As for `COC(=O)C1=C(c2ccc(Cl)c(C(F)(F)F)c2)C[C@@H]2CC[C@H]1N2C(=O)NC1CC1`, the “activity change, negative = inhibition” value was -5% (inactive). On the same count and under the same terms, the result for `CC1CCCN1CCC(C(N)=O)(c1ccccc1)c1ccccc1` (configuration not stated) reads -13.8% (inactive); that for `O=C1NC(=O)C(Cc2ccccc2)C(=O)N1`, -8.28% (inactive).

Turning to `CN(C)P(=S)(Nc1ccccc1)C(Cl)(Cl)Cl` (configuration not stated), the activity change, negative = inhibition is 2.26% [at 57.1 µM] (inactive). On to `CCN(CC)C(=O)c1ccc(NC(=O)c2cc(-n3cnnc3)ccc2Cl)cc1`, for which the “activity change, negative = inhibition” value is -15.3% (inactive). The same measure, in the same setting: the result for `CC1([N+](=O)[O-])COP(=O)(Nc2ccc(F)cc2)OC1` (configuration not stated) reads -4.86% (inactive). Still for that read-out and setting: in the case of `O=P1(Oc2ccccc2)CC(O)C(O)C(COCc2ccccc2)O1` (configuration not stated) it was -14.5% (inactive). For `CCC(=NCCc1ccccc1)c1c(O)n(C2CCCCC2)c(=O)[nH]c1=O`, the “activity change, negative = inhibition” value was -27.9% (inactive). Same read-out and setting: in the case of `CCc1cccc2c(C#N)cn(CC(=O)N3CCOCC3)c12` it was -5.97% (inactive); in that of `O=C(c1ccccc1[N+](=O)[O-])N1CCC2(CC1)OCCO2`, -6.21% (inactive). `COC1=CC=C2[C@H]3Cc4ccc(OC)c5c4[C@@]2(CCN3C)C1O5` (some centres not stated): the “activity change, negative = inhibition” value was -11% (inactive).

For the molecule `COc1ccc(CNCCc2c[nH]c3ccccc23)cc1OC`, the Potency was 79.4 µM (active).

Regarding `Cc1cccc(-n2c(O)c(/C=N/N3CCOCC3)c(=O)[nH]c2=S)c1`, the “activity change, negative = inhibition” value is -3.47% (inactive).

For `CN1CCN(C(=S)SCC(=O)Nc2ccc(Cl)cc2C(=O)c2ccccc2)CC1`, the Potency was 44.7 µM (active). On to `Fc1ccc(N2CCN(Cc3ccc4c(c3)OCO4)CC2)cc1`, for which the Potency was 3.55 µM (active). Take `CCCC[N+]1(C)C2CC(OC(=O)C(CO)c3ccccc3)CC1C1OC12` (configuration not stated): the “activity change, negative = inhibition” value is -1.44% (inactive). As to `c1ccc(C(CN2CCCCC2)c2ccccc2)cc1`, the “activity change, negative = inhibition” value is -9.59% (inactive). With `C/C(CCc1c[nH]c2ccccc12)=N\O`, the “activity change, negative = inhibition” value is -5.13% (inactive). On to `S=P(c1ccccc1)(c1ccccc1)c1c(-c2ccccc2)[nH]c2ccccc12`, for which the “activity change, negative = inhibition” value was -27.2% (inactive). The same measure, in the same setting: in the case of `CCN1CCN(C(=O)Cc2coc3cc(C)cc(C)c23)CC1` it was -17.1% (inactive); in that of `O=C(Cc1ccc(Cl)cc1)NCCN1CCN(C(=O)Cc2ccc(Cl)cc2)CC1`, -13.7% (inactive).

Consider `O=C(N/N=C/c1c(O)n(C2CC2)c(=S)[nH]c1=O)c1ccccc1`, for which the Potency is 56.2 µM (active).

For the molecule `O=C(O)c1cc[c]([Sb](=[O])([OH])[OH])cc1[N+](=O)[O-]`, the Potency is 0.316 µM (active). On to `c1cncc(CNC2=NCCC2)c1`, for which the “activity change, negative = inhibition” value is 0% [at 57.1 µM] (inactive). Still for that read-out and setting: in the case of `CC/C(=N\NC(=O)c1ccccc1O)c1c(O)n(Cc2ccccc2)c(=O)[nH]c1=O` it was -0.735% [at 11.4 µM] (inactive); in that of `CCN1C(=O)NC(=O)C2(CCCC2)C1=O`, -12.5% (inactive). In the case of `Cc1ccc(Cn2nnnc2CN2CCC(n3nnc4ccccc43)CC2)cc1`, the Potency was 50.1 µM (active). As for `O=C1C2(Cl)C3(Cl)C4(Cl)C(Cl)(Cl)C5(Cl)C3(Cl)C1(Cl)C5(Cl)C24Cl` (configuration not stated), the “activity change, negative = inhibition” value was -25.5% (inactive). Consider `CCC1(C)CC(CCNCc2ccc(N(C)C)cc2)(c2ccc(F)cc2)CCO1` (configuration not stated), for which the Potency is 44.7 µM (active).

For `Cc1ccc(CN2CCCC(C(=O)c3ccc4c(c3)OCO4)C2)cc1C` (configuration not stated), the “activity change, negative = inhibition” value was -17.6% [at 11.4 µM] (inactive). On the same count and under the same terms, the result for `c1cc2c(cc1[C@H]1OC[C@H]3[C@@H]1CO[C@@H]3c1ccc3c(c1)OCO3)OCO2` reads -20.7% (inactive).

With `CCCCC(=O)N/N=C/c1c(O)n(-c2ccccc2)c(=O)[nH]c1=O`, the Potency is 79.4 µM (active). For `CCN1CC2C3CCC(C)(O3)C2C1` (configuration not stated), the “activity change, negative = inhibition” value is -21.9% (inactive). On the same count and under the same terms, in the case of `C[C@@]1([C@@H](NP(=O)(c2ccccc2)c2ccccc2)c2ccccc2)C[C@H]1CCO` it was -5.04% (inactive); in that of `CC1CC=CCC12C(=O)NC(=S)NC2=O` (configuration not stated), -2.78% (inactive). Take `O=C(Cn1c(=O)n(CC2CS2)c2ccccc21)N1CCCCC1` (configuration not stated): the “activity change, negative = inhibition” value was -0.687% (inactive).

On to `CCC(=O)c1ccc(OCC(=O)N2CCN(CC(=O)Nc3ccc(C)cc3)CC2)cc1`, for which the “activity change, negative = inhibition” value was 21.2% (inactive).

In the case of `O=c1[nH]c(=O)n(-c2ccc(F)cc2)c(O)c1C=NCCN1CCCCC1`, the “activity change, negative = inhibition” value was -0.699% (inactive).
